Bioassay records as filed in PubChem.
Pf growth 48h: P. falciparum growth inhibition at 48 hours (one generation) | 310,000 compounds, 5.9% hits | Potency, µM (highest dose often 28.7 µM), for inactives: at the highest dose activity change, negative = inhibition, most hits filed as inhibitors | P. falciparum luciferase growth in erythrocytes, 48 h | AID 504832; note: potency is the fitted concentration of half-maximal effect; % is set by controls: 0 for no effect and ±100 for the full control effect
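Read-out is firefly luciferase luminescence from an integrated reporter in P. falciparum, so falling signal marks reduced parasite growth. Infected erythrocytes were at 2% hematocrit and 0.1% parasitemia (final) in Albumax-supplemented RPMI 1640.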
NS1 function inh: inhibitors of influenza NS1 protein function; 270,000 compounds, 0.4% hits; Potency, µM (titrated, usually from 46.1 µM), for the others: top-dose activity, positive = more growth; AID 2326; calls by dose curve; note: potency is the fitted concentration of half-maximal effect; actives are rising curves; nearly all actives have a fitted effect of over 50% in size
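Growth recovery, yeast-based: influenza A NS1 expressed in S. cerevisiae causes slow growth, and suppressors are detected by OD600. The parent strain without NS1 is used as positive control.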
CHX counter: counter-screen hit for Shiga toxin inhibitors, cycloheximide; AID 2314; 300,000 compounds, 12% hits; cell reporter, cycloheximide protein synthesis inhibition counterscreen; max response, %; in the data active = max response mostly above about 13%, no sharp cut-off; inactive = mostly below about 14%; note: read at 38.3 µM for the half of the compounds with a filed dose; 0% is about no effect
SARS PLP yeast: SARS-CoV PLP inhibition in yeast; 330,000 compounds, 0.19% hits; S. cerevisiae expressing SARS-CoV PLpro, growth rescue; Potency, µM (titrated, usually from 32.9 µM), inactives show at the highest dose activity, positive = growth rescue, most hits filed as activators; AID 485353; calls by dose curve; note: potency is the fitted concentration of half-maximal effect; 0% is about no effect; nearly all actives have a fitted effect of over 55% in size
Pf growth 96h: inhibits malaria parasite growth, 96 h; AID 504834; P. falciparum luciferase reporter growth, 96 h; 320,000 compounds, 6.9% hits; Potency, µM (series often up to 28.7 µM), inactives show at the top dose activity change, negative = inhibition, most hits filed as inhibitors; note: potency is the fitted concentration of half-maximal effect; % is set by controls: 0 for no effect and ±100 for the full control effect
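96 h incubation, 37 C, 5% CO2, of luciferase-reporter P. falciparum-infected RBCs (2% hematocrit, 0.05% parasitemia final) with test compounds; endpoint luminescence.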
Shiga toxin inh: blocks Shiga toxin action in Vero cells | Vero cells, Shiga toxin protein synthesis inhibition reporter | AID 2315 | inhibition, % at 38.7 µM | 290,000 compounds, 9.2% hits; in the data active = inhibition mostly above about 28%, no sharp cut-off; inactive = mostly below about 43%; note: 0% is about no effect
Numbers without * were called inactive; ? = inconclusive; / = no result given. Sampled rows, rich in hits. Any-hit rate of the full collection: about 21%. Unless noted, calls come from the whole dose curve; as a rule, active = well fitted inhibition curve with a large enough effect; inconclusive = small, poorly fitted or top-dose-only effect, or another doubt; inactive = no such curve, though single readings can be large or run the other way.

SMILES	Pf growth 48h	NS1 function inh	CHX counter	SARS PLP yeast	Pf growth 96h	Shiga toxin inh
Cc1csc(NC(=O)c2cc(C)oc2C)n1	47.7%	-10.7%	27.6*	-6.2%	182.5%	73.7*
Cc1ccc2nc(/C(C#N)=C/c3ccc(-c4ccccc4C(=O)O)o3)[nH]c2c1	-3.9%	9.7%	15.2	1.6%	?	-1.8
CC(=O)c1ccc(OCc2cc(C(=O)N(C)Cc3nc4c(C)cccc4[nH]3)no2)cc1	?	-17.7%	6.6	-2.8%	-6.4%	18.0
CCCCCn1nc(C)c(/C=N\NC(=O)c2cc(C)oc2C)c1C	13.1µM*	-2.2%	17.6*	-9.6%	-26.0%	43.6*
COc1ccccc1CNC(=O)Nc1cccs1	-1.5%	9.4%	19.5*	-4.7%	-15.1%	62.9
O=C(CSc1ccccc1)N1CCN(S(=O)(=O)c2cccs2)CC1	17.8%	-14.3%	5.9*	-4.4%	?	18.1
CCOc1ccc(CC(=O)Nc2ccc(NC(=O)c3ccco3)cc2)cc1OCC	-23.3%	/	14.3	-0.1%	-0.3%	38.4
Cn1cnnc1SCc1ccc(C(=O)NN)cc1	7.0%	3.0%	45.2*	-0.2%	-14.7%	47.8
C/C(=N/NS(=O)(=O)c1ccccc1)c1ccc(Cl)cc1	-2.4%	0.0%	-6.7	-0.7%	238.8%	-5.5
C/C(=N\NC(=O)COc1ccc(C(C)(C)C)cc1)c1cc2ccccc2o1	189.2%	21.9%	24.3*	-10.4%	0.0%	37.6*
CCNc1nc(NCC)n2c(SCC(=O)N(CC)C3CCCCC3)nnc2n1	?	1.5%	-1.7	5.6%	7.38µM*	-9.1
Cc1ccc(NC(=O)c2cc(S(=O)(=O)N3CCCCC3)c[nH]2)cc1C	-11.0%	5.0%	-1.6	6.6%	?	-6.1
Cc1nnc(SCC(=O)NC2CCCC2)n1-c1ccccc1	5.4%	/	/	-2.7%	-21.1%	/
Cc1ccc(NC(=O)C2C3C=CC(O3)C2C(=O)O)cc1C (stereo unspecified)	-11.4%	7.7%	52.0*	-6.2%	42.5%	/
CN(C(=O)c1ccc(C#N)cc1)c1nnc(-c2ccccn2)s1	41.3%	8.9%	13.6	9.9%	82.4%	20.3
Cc1cccc(N(CC(=O)NCc2ccco2)C(=O)CCC(=O)Nc2ccccn2)c1C	0.0%	-14.0%	10.5	2.9%	1.85µM*	33.4
COc1cc(NC(=O)c2csc3c2CCCC3)ncn1	/	-5.5%	40.2*	0.5%	?	52.7*
Cc1ccc(S(=O)(=O)N(C)CC(=O)N2CCCCCCC2)cc1	8.8%	/	/	-3.9%	?	/
CN(C)S(=O)(=O)c1ccc(NC(=O)CN2CCCc3ccccc32)cc1	-14.3%	/	11.8	-0.1%	?	43.2
COc1cc(/C=N/Nc2cccc3cccnc23)cc(OC)c1O	?	/	34.5*	-4.6%	6.5%	68.9*
COc1ccc(OC)c(Cc2nnc(CCC(=O)N3CCN(C4CCCC4)CC3)o2)c1	4.5%	-0.3%	40.2*	4.4%	-11.0%	99.1*
COC(=O)c1ccccc1C(=O)N1CCOCCN(C(=O)c2ccccc2C(=O)OC)CCOCC1	9.3%	2.3%	-4.2	18.7%	23.4%	-7.7
O=C(CCl)Nc1cc2[nH]c(=O)[nH]c2cc1Br	2.33µM*	/	6.2	3.5%	7.38µM*	-3.2
O=C(CSc1ccc(-c2ccco2)nn1)N1CCCCCC1	33.3%	/	23.8	1.0%	43.9%	51.1*
CCc1cccc(N(CC(=O)NC2CCCCC2)C(=O)c2csnn2)c1	-11.6%	22.6%	-3.0	-1.3%	0.6%	-6.6
SMILES	Pf growth 48h	NS1 function inh	CHX counter	SARS PLP yeast	Pf growth 96h	Shiga toxin inh
CCCC(=O)Nc1ccc(NC(=O)c2ccccc2F)cn1	41.0%	-6.0%	16.1*	-7.1%	-4.4%	23.8
N=c1ccn(Cc2ccc(Cl)cc2Cl)cc1	/	-0.8%	-1.2	-4.7%	1.47µM*	-5.7
CCN(CC)C(=O)CSc1nnc(COc2ccccc2)n1N	31.4%	-1.9%	-3.1	-0.5%	?	14.9
CCOC(=O)c1cnc(-n2nc(C)cc2C)nc1NNc1nc(C)cc(C)n1	0.586µM*	-1.8%	0.8	0.4%	2.94µM*	-8.3
COc1cc(C(=O)NCC(=O)N2CCN(S(=O)(=O)c3cc(C)ccc3C)CC2)cc(OC)c1OC	?	7.3%	-2.5	3.0%	?	-3.9
C/C(=N\NC(=O)c1ccc(CSc2nncn2C)cc1)c1ccc(Cl)cc1	-6.4%	12.8%	-2.5	-1.8%	?	15.3
CC(C)c1csc(CN2CCN(CCc3ccccc3)C(CCO)C2)n1 (stereo unspecified)	?	-0.3%	-4.5	-0.6%	1.65µM*	-25.0
Cc1ccc[n+](C(C)C(=O)c2ccc(Cl)cc2)c1 (stereo unspecified)	?	3.1%	-3.1	6.0%	170.5%	-0.8
Cc1cc(C)c(NC(=O)OCCN2CCOCC2)c(C)c1	2.2%	0.7%	7.8	1.4%	0.233µM*	-6.3
Cc1oc(-c2cccc3ccccc23)nc1CN1CCC[C@H]1CO	?	4.8%	-1.3	1.2%	-23.0%	1.3
CCC(C)[C@H](NC(=O)N1CC(=O)Nc2ccccc21)C(=O)N[C@@H](Cc1c[nH]c2ccccc12)C(=O)O (stereo partly specified)	23.1%	12.3%	-2.4	0.8%	?	15.7
CCC(=O)Nc1ccc(NC(=O)c2ccccc2Cl)nc1	55.6%	-14.0%	21.3*	-2.7%	?	26.2
CCCN(CCC)S(=O)(=O)c1ccc(C(=O)Nc2nc3c(s2)CCc2ccccc2-3)cc1	-18.8%	-4.8%	-1.9	-7.0%	?	-7.3
COc1cc2c(cc1NC(=O)COC(=O)[C@@H](NS(=O)(=O)c1ccccc1)C(C)C)oc1ccccc12	14.0%	-16.3%	11.3*	1.1%	52.7%	55.6*
CCc1ccc2c(c1)C1(NN=C(c3cccc4ccccc34)S1)C(=O)N2 (stereo unspecified)	2.94µM*	?	16.0	-4.7%	-20.7%	47.6*
CC(=O)NCCOc1ccc2oc3ccccc3c2c1	78.4%	-56.5%	31.3*	/	/	71.3*
COC(=O)c1sc2ccccc2c1NC(=O)c1ccc(S(=O)(=O)N2CCCCC2)cc1	12.2%	-4.6%	-3.7	-1.4%	11.8%	-13.9
COc1ccc(C(=O)CNc2ccccc2Br)cc1	32.7%	-9.5%	41.1*	0.1%	?	73.7*
CN(C(=O)c1ccncc1)c1nnc(-c2ccccn2)s1	67.7%	-5.9%	34.7*	-5.9%	0.0%	74.8
CCCS(=O)(=O)C/C(N)=N/OC(=O)c1ccccc1Cl	21.8%	-5.3%	-1.1	-4.1%	33.3%	31.5
COc1ccc(/C=N/NC(=O)c2cc(C)n(-c3ccccc3)c2C)cc1OC	29.0%	/	25.2*	4.2%	-20.0%	87.0*
COC(=O)NC(NC(=S)Nc1ccc([N+](=O)[O-])cc1)C(Cl)(Cl)Cl (stereo unspecified)	11.7µM*	-22.8%	-3.2	-9.6%	-6.4%	-5.0
